Experimental data taken from PubChem BioAssay (NCI).
The panel holds about 79,000 compounds, 15% with a hit somewhere; the sample as a whole holds those more often. Calls of active or inactive are those of the source. Cut-off read from the data, not from the text of the source: active = growth inhibition above about 70%; inactive = the rest.

Legend:
[1] = NCI Yeast Anticancer Drug Screen. Data for the rad52 strain (AID 147);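 note: 0% = growth of vehicle-treated control cultures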; conditions: S. cerevisiae rad52 mutant growth inhibition, stronger effect = higher value
In short: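 Yeast strain carrying a DNA damage repair alteration was exposed to test compounds. Growth inhibition was measured relative to vehicle-treated controls.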

[2] = NCI Yeast Anticancer Drug Screen. Data for the wt1 strain (AID 149);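 note: 0% = growth of vehicle-treated wt1 cultures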; conditions: S. cerevisiae wt1 strain (SPY 50644) growth inhibition, stronger effect = higher value
In short: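 Each compound is tested on wt1 yeast and the loss of growth versus vehicle gives the inhibition value.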

[3] = NCI Yeast Anticancer Drug Screen. Data for the rad50EPP+ strain (AID 151);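 note: 0% = growth of vehicle-treated control cultures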; conditions: S. cerevisiae rad50 mutant strain, stronger effect = higher value
In short: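 Yeast strain carrying rad50 alteration (rad50EPP+) exposed to compounds; growth inhibition measured relative to vehicle-treated controls.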

[4] = NCI Yeast Anticancer Drug Screen. Data for the mgt1 strain (AID 153); conditions: S. cerevisiae mgt1 mutant growth inhibition, stronger effect = higher value
In short: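 Yeast mgt1 strain (DNA repair/cell-cycle alteration panel) exposed to compounds; growth inhibition measured relative to vehicle-treated controls.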

[5] = NCI Yeast Anticancer Drug Screen. Data for the rad50 strain (AID 155);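 note: 0% = growth of vehicle-only cultures of the same strain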; conditions: S. cerevisiae rad50 strain growth inhibition, stronger effect = higher value
In short: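 Vehicle-treated cultures provide the reference for the growth inhibition reported for compound-exposed, repair-deficient yeast.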

[6] = NCI Yeast Anticancer Drug Screen. Data for the mec2-1 strain (AID 157); conditions: S. cerevisiae mec2-1 strain, stronger effect = higher value
In short: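 mec2-1 yeast strain, carrying an alteration in DNA damage repair or cell cycle control, was exposed to compounds; growth inhibition was measured relative to vehicle-treated controls.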

[7] = NCI Yeast Anticancer Drug Screen. Data for the sgs1 mgt1 strain (AID 161);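 note: 0% = growth of cultures given vehicle only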; conditions: S. cerevisiae sgs1 mgt1 strain, stronger effect = higher value
In short: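 Growth of a repair-deficient yeast mutant was monitored after compound treatment and expressed as inhibition relative to vehicle-treated cultures.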

[8] = NCI Yeast Anticancer Drug Screen. Data for the CLN2oe strain (AID 163);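 note: 0% = growth of vehicle-only control cultures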; conditions: S. cerevisiae CLN2oe strain, stronger effect = higher value
In short: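 Yeast cells carrying a defined cell-cycle control alteration were exposed to test compounds. Growth inhibition was scored against vehicle-treated control cultures.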

[9] = NCI Yeast Anticancer Drug Screen. Data for the cln2 rad14 strain (AID 165);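 note: 0% = growth equal to vehicle treated cultures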; conditions: S. cerevisiae cln2 rad14 strain, stronger effect = higher value
In short: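 Yeast carrying cln2 and rad14 alterations (cell cycle control and DNA damage repair) were exposed to compounds. Growth inhibition was measured against vehicle-treated controls.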

[10] = NCI Yeast Anticancer Drug Screen. Data for the bub3 strain (AID 167); conditions: S. cerevisiae bub3 mutant strain, stronger effect = higher value
In short: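 Mutant yeast screening strain plus compound; vehicle-treated cultures serve as the 0% inhibition reference.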

[11] = NCI Yeast Anticancer Drug Screen. Data for the wt2 strain (AID 169); conditions: S. cerevisiae wt2 strain growth inhibition, stronger effect = higher value
In short: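 Yeast cells were exposed to test compounds, and growth inhibition was measured relative to vehicle-treated controls.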

[12] = NCI Yeast Anticancer Drug Screen. Data for the mlh1 strain (AID 171);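 note: 0% = growth of vehicle-treated control cultures of the same strain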; conditions: S. cerevisiae mlh1 strain growth inhibition, stronger effect = higher value
In short: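 Yeast carrying a defined genetic alteration in DNA damage repair or cell cycle control were exposed to test compounds. Growth inhibition was measured relative to vehicle-treated controls.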

[13] = NCI Yeast Anticancer Drug Screen. Data for the sgs1 strain (AID 173);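 note: 0% = growth of vehicle-only control cultures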; conditions: S. cerevisiae sgs1 mutant, stronger effect = higher value
In short: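 Yeast mutant strains carrying defined defects in DNA damage repair or cell cycle control were exposed to test compounds. Growth inhibition was scored against vehicle-treated controls.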

[14] = NCI Yeast Anticancer Drug Screen. Data for the mlh1 rad18 strain (AID 175); conditions: S. cerevisiae mlh1 rad18 strain growth inhibition, stronger effect = higher value
In short: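 Growth inhibition of the yeast strain was measured after compound exposure and expressed relative to vehicle-treated controls. The strain carries defined defects in DNA damage repair.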

[15] = NCI Yeast Anticancer Drug Screen. Data for the rad18 strain (AID 177); conditions: S. cerevisiae rad18 mutant growth inhibition, stronger effect = higher value
In short: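 Yeast carrying a defined DNA damage repair alteration were exposed to compounds. Growth inhibition was expressed relative to vehicle-treated controls.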

[16] = at 5.0 µM (retest, dose inferred, filed as 0.5)
[17] = at 50.0 µM (retest, dose inferred, filed as 5.0)

Measured: growth inhibition

CCOC(=O)C1=C(C)NC(C)=C(C(=O)OCC)C1c1ccccc1Cl
inactive: [1]; at 1.2 µM -25% | [1]; at 3.7 µM -10% | [1]; at 11.0 µM 4% | [1]; at 33.0 µM 42% | [2]; at 1.2 µM -8% | [2]; at 3.7 µM 3% | [2]; at 11.0 µM -6% | [2]; at 33.0 µM 40% | [3]; at 1.2 µM -5% | [3]; at 3.7 µM 13% | [3]; at 11.0 µM 9% | [3]; at 33.0 µM 17% | [3]; at 100.0 µM 26% | [4]; at 1.2 µM 14% | [4]; at 3.7 µM 14% | [4]; at 11.0 µM 19% | [4]; at 33.0 µM 54% | [5]; at 1.2 µM 9% | [5]; at 3.7 µM 23% | [5]; [16] 54% | [5]; at 11.0 µM 29% | [5]; at 33.0 µM 48% | [6]; at 1.2 µM 8% | [6]; at 3.7 µM -2% | [6]; [16] 52% | [6]; at 11.0 µM -2% | [6]; at 33.0 µM 51% | [7]; [16] -15% | [8]; at 1.2 µM -13% | [8]; at 3.7 µM -22% | [8]; at 11.0 µM 38% | [8]; at 33.0 µM 56% | [9]; [16] 43% | [10]; at 1.2 µM 35% | [10]; at 3.7 µM 34% | [10]; [16] 26% | [10]; at 11.0 µM 4% | [10]; at 33.0 µM 62% | [11]; at 1.2 µM 14% | [11]; at 3.7 µM 11% | [11]; at 11.0 µM 20% | [11]; at 33.0 µM 49% | [12]; at 1.2 µM -38% | [12]; at 3.7 µM -31% | [12]; at 11.0 µM -25% | [12]; at 33.0 µM 41% | [13]; at 1.2 µM 26% | [13]; at 3.7 µM 28% | [13]; at 11.0 µM 38% | [13]; at 33.0 µM 67% | [14]; [16] 36% | [15]; at 1.2 µM 2% | [15]; at 3.7 µM 18% | [15]; at 11.0 µM 20% | [15]; at 33.0 µM 50%
active: [1]; at 100.0 µM 93% | [2]; at 100.0 µM 95% | [4]; at 100.0 µM 96% | [5]; [17] 100% | [5]; at 50.0 µM 90% | [5]; at 100.0 µM 91% | [6]; [17] 99% | [6]; at 50.0 µM 91.7% | [6]; at 100.0 µM 95% | [7]; [17] 91% | [8]; at 100.0 µM 94% | [9]; [17] 90% | [10]; [17] 84% | [10]; at 100.0 µM 95% | [11]; at 100.0 µM 96% | [12]; at 100.0 µM 93% | [13]; at 100.0 µM 96% | [14]; [17] 99% | [14]; at 50.0 µM 90.4% | [15]; at 100.0 µM 93%
